Reference: the supplement of paper PMC10720658
± gives the standard deviation of the averaged measurements.

test system: AEK1 (Tb927.3.2440); test: percent reduction in TR-FRET probe signal relative to DMSO control; higher = stronger displacement of ATP-site probe (binding); details: 1 µM; incubation time 1 h

| SMILES | percent reduction in TR-FRET probe signal |
| --- | --- |
| C[C@@H]1CCN(C(=O)CC#N)C[C@@H]1N(C)c1ncnc2[nH]ccc12.O=C(O)CC(O)(CC(=O)O)C(=O)O | -1.47 ± 8.1% |
| C[C@@H](Oc1cc(-n2cnc3ccc(CN4CCN(C)CC4)cc32)sc1C(N)=O)c1ccccc1C(F)(F)F | 2.7 ± 0.28% |
| C=CC(=O)Nc1cc(Nc2nccc(-c3cn(C)c4ccccc34)n2)c(OC)cc1N(C)CCN(C)C | -8.86 ± 8.3% |
| C[C@@H]1CCN(C(=O)CC#N)C[C@@H]1N(C)c1ncnc2[nH]ccc12 | 5.48 ± 7.8% |
| CC(C)n1nc(-c2cc3cc(O)ccc3[nH]2)c2c(N)ncnc21 | 5.23 ± 4.5% |
| Oc1ccc2ccccc2c1SSc1c(O)ccc2ccccc12 | -9.34 ± 9% |
| O=C(NC[C@H](O)CO)c1ccncc1Nc1ccc(I)cc1F | 8.42 ± 5% |
| NC(=O)c1ncn([C@@H]2O[C@H](CO)[C@@H](O)[C@H]2O)c1N [AICAR (Acadesine)] | -1.92 ± 11% |
| COc1cc(Nc2ncc(F)c(Nc3ccc4c(n3)NC(=O)C(C)(C)O4)n2)cc(OC)c1OC [R406 (free base)] | 87.4 ± 6% |
| COc1cccc(-c2cc(=O)c3ccccc3o2)c1N | -1.76 ± 8% |
| Cc1cc(C(C)Nc2ccccc2)c2nc(N3CCOCC3)cc(=O)n2c1 (centres undefined) | -4.42 ± 15% |
| C[C@@H](N)[C@H]1CC[C@H](C(=O)Nc2ccncc2)CC1.Cl.Cl | 2.66 ± 6.8% |
| COc1cc2ncnc(Oc3ccc(CC(=O)Nc4cnn(C(C)C)c4)cc3)c2cc1OC | 5.15 ± 13% |
| CO[C@H]1CC[C@H](N2C(=O)CNc3ncc(-c4ccc(C(C)(C)O)nc4)nc32)CC1 | -4.45 ± 1.6% |
